Test results from PubChem BioAssay.
Inconclusive results are not listed. Calls of active or inactive are those of the source. Unless noted, no cut-off is given here; in the data, nearly all actives have AC50 up to about 26 µM.

Columns and labels:
[1] = viability loss in pontine glioma line – cell-based, SU-DIPG-XVII, MIPE5.0, CellTiter-Glo, qHTS, dose response (AID 1347060); conditions: CellTiter-Glo ATP luminescence;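 for AC50: cells exposed to compound for 48 hours before viability readout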
[2] = viability loss in pontine glioma line – cell-based, SU-DIPG-XIII, MIPE5.0, CellTiter-Glo, qHTS, dose response (AID 1347064; cut-off not given, nearly all actives have AC50 up to about 23 µM;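 for AC50: cells exposed to compound for 48 hours before the viability read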); conditions: CellTiter-Glo ATP luminescence
[3] = viability loss in pontine glioma line – cell-based, SU-DIPG-XXV, MIPE5.0, CellTiter-Glo, qHTS, dose response (AID 1347065); conditions: CellTiter-Glo ATP luminescence;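 note: cells exposed to compound for 48 hours before ATP readout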
[4] = JHH-DIPG-1 glioma cell viability, MIPE5.0 library, CellTiter-Glo luminescence, qHTS (AID 1347067); conditions: JHH-DIPG-1 glioma viability, CellTiter-Glo ATP luminescence;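 note: cells exposed to compound for 48 hours before readout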
[5] = growth inhibition of DIPG cells – cell-based, MIPE5.0 library, qHTS (AID 1347068; cut-off not given, nearly all actives have IC50 up to about 30 µM;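 for IC50: cells exposed to compound for 48 hours before viability readout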); conditions: SU-DIPG-XXV viability

| SMILES | outcome [1] | outcome [2] | outcome [3] | outcome [4] | outcome [5] | AC50 [1] | AC50 [2] | AC50 [3] | AC50 [4] | IC50 [5] |
| --- | --- | --- | --- | --- | --- | --- | --- | --- | --- | --- |
| N#Cc1ccnc(N2C(=O)CC[C@H]2C(=O)N(c2cncc(F)c2)C(C(=O)NC2CC(F)(F)C2)c2ccccc2Cl)c1 (stereo not given in full) | inactive | inactive | inactive | inactive | inactive | – | – | – | – | – |
| NC(CC1c2ccccc2Oc2ccccc21)(C(=O)O)C1CC1C(=O)O (stereo not given) | inactive | inactive | inactive | inactive | inactive | – | – | – | – | – |
| CN(Cc1ccc(/C=C/C(=O)NO)cc1)CC12CC3CC(CC(C3)C1)C2 | – | – | – | – | – | 0.833 µM (active) | 0.372 µM (active) | 0.263 µM (active) | 0.332 µM (active) | 2.95 µM (active) |
| O=C(O)CCCCN(CCc1ccccc1OCc1ccc(CCc2ccccc2)cc1)Cc1ccc(C(=O)O)cc1 | inactive | inactive | inactive | inactive | inactive | – | – | – | – | – |
| COc1ccc2cc(OCC3(C(=O)O)CN(C(=O)c4ccc(F)cc4)C3)ccc2c1 | inactive | inactive | inactive | inactive | inactive | – | – | – | – | – |
| C=CCNC1=C2CC(C)CC(OC)C(O)C(C)/C=C(\C)C(OC(N)=O)C(OC)/C=C/C=C(\C)C(=O)NC(=CC1=O)C2=O (stereo not given) | – | – | – | – | – | 0.59 µM (active) | 1.66 µM (active) | 4.68 µM (active) | 0.525 µM (active) | 3.72 µM (active) |
| Cc1c[nH]c2nc(Nc3ccc(N4CCN(C)CC4)c(F)c3)nc(-c3cccc(CC#N)c3)c12 | – | – | – | – | – | 2.35 µM (active) | 4.17 µM (active) | 4.17 µM (active) | 3.72 µM (active) | 3.32 µM (active) |
| COc1ccc(Cl)cc1-c1cc(=O)[nH]c(=S)n1CC(N)=O | inactive | inactive | inactive | inactive | inactive | – | – | – | – | – |
| Cc1[nH]cnc1CN1CCN(C(=O)N[C@@H](CC(C)C)C(=O)O)[C@@H](Cc2ccccc2)C1=O | inactive | inactive | inactive | inactive | inactive | – | – | – | – | – |
| CN1C(=O)N[C@@H](Cc2c[nH]c3c(Cl)cccc23)C1=O | inactive | inactive | inactive | inactive | inactive | – | – | – | – | – |
| Cc1cccc(Oc2cnc(=O)[nH]c2)c1 | inactive | inactive | inactive | inactive | inactive | – | – | – | – | – |
| COC(=O)Nc1cc(Nc2cc(NC3CC3)c3ncc(C#N)n3n2)c(Cl)c(N2CCN(C)CC2)c1 | – | – | – | – | – | 5.25 µM (active) | 3.72 µM (active) | 2.63 µM (active) | 2.95 µM (active) | 23.5 µM (active) |
| O=C(CCCc1ccc2cccnc2n1)NCc1cc(-c2ccc(F)c(C(F)(F)F)c2)no1 | inactive | inactive | inactive | inactive | inactive | – | – | – | – | – |
| O=C1Cc2cc(C(=O)NC3C[C@H]4CC[C@@H](C3)N4S(=O)(=O)CC3CCN(CCCC(F)(F)F)CC3)c(Cl)cc2N1 (stereo not given in full) | inactive | inactive | inactive | inactive | inactive | – | – | – | – | – |
| CN1C(=O)[C@@H](NC(=O)c2n[nH]c(Cc3ccccc3)n2)COc2ccccc21 | inactive | inactive | inactive | inactive | inactive | – | – | – | – | – |
| C1=C/COCc2cc(ccc2OCCN2CCCC2)Nc2nccc(n2)-c2cccc(c2)COC/1 | – | – | – | – | – | 2.95 µM (active) | 2.95 µM (active) | 2.09 µM (active) | 4.17 µM (active) | 2.95 µM (active) |
| CN1CCN(c2ccc(Nc3ncc4cc(C#N)c(=O)n(C5CCCC5)c4n3)cc2)CC1 | – | – | – | – | – | 3.72 µM (active) | 8.33 µM (active) | 5.25 µM (active) | 10.5 µM (active) | 4.17 µM (active) |
| Cc1ccc(NC(=O)NCc2ccc3c(c2)CN(C2CCC(=O)NC2=O)C3=O)cc1Cl (stereo not given) | – | – | – | – | – | 0.00742 µM (active) | 0.00296 µM (active) | 0.00186 µM (active) | 0.00118 µM (active) | 0.00372 µM (active) |
| CNC(=O)c1ccccc1Nc1nc(Nc2ccc3c(c2OC)CCC[C@@H](N2CCN(CCO)CC2)C3)ncc1Cl | – | – | – | – | – | 2.35 µM (active) | 1.48 µM (active) | 0.833 µM (active) | 5.9 µM (active) | 11.8 µM (active) |
| C=CC(=O)Nc1cc(N2CCN(CC)CC2)ccc1Nc1cc(N(C)C(=O)Nc2c(Cl)c(OC)cc(OC)c2Cl)ncn1 | – | – | – | – | inactive | 14.8 µM (active) | 14.8 µM (active) | 18.6 µM (active) | 20.9 µM (active) | – |
| CC(C)c1cc(CNc2nc(Nc3cc(C4CC4)[nH]n3)cc(N3CCN(C)CC3)n2)on1 | – | – | – | – | – | 0.186 µM (active) | 0.166 µM (active) | 0.0833 µM (active) | 0.468 µM (active) | 0.525 µM (active) |
| CCN1CCN(Cc2ccc(NC(=O)Nc3ccc(Oc4cc(NC)ncn4)cc3)cc2C(F)(F)F)CC1 | – | – | – | – | – | 7.42 µM (active) | 3.32 µM (active) | 10.5 µM (active) | 3.72 µM (active) | 7.42 µM (active) |
| COc1c(Nc2ncc(Cl)c(N[C@H]3[C@H](C(N)=O)[C@@H]4C=C[C@@H]3C4)n2)ccc2c1CCC(N1CCOCC1)CC2 (stereo not given in full) | – | – | – | – | – | 4.17 µM (active) | 4.17 µM (active) | 2.95 µM (active) | 8.33 µM (active) | 5.9 µM (active) |

| SMILES | outcome [1] | outcome [2] | outcome [3] | outcome [4] | outcome [5] | AC50 [1] | AC50 [2] | AC50 [3] | AC50 [4] | IC50 [5] |
| --- | --- | --- | --- | --- | --- | --- | --- | --- | --- | --- |
| C=CC(=O)Nc1cccc(Oc2nc(Nc3ccc(N4CCN(C)CC4)cc3)nc3ccsc23)c1 | – | – | – | – | – | 8.33 µM (active) | 13.2 µM (active) | 9.34 µM (active) | 10.5 µM (active) | 0.59 µM (active) |
| C=CC(=O)Nc1cccc(Oc2nc(Nc3ccc(N4CCN(C)CC4)c(F)c3)nc3[nH]ccc23)c1 | – | – | – | – | – | 2.63 µM (active) | 5.25 µM (active) | 1.86 µM (active) | 9.34 µM (active) | 0.833 µM (active) |
| CN(C)Cc1ccc(S(=O)(=O)n2ccc(/C=C/C(=O)NO)c2)cc1 | – | – | – | – | – | 9.34 µM (active) | 5.9 µM (active) | 6.61 µM (active) | 9.34 µM (active) | 7.42 µM (active) |
| COc1cc2c3c(n(CCCNCCO)c(=O)c2cc1OC)-c1cc2c(cc1C3=O)OCO2 | – | – | – | – | – | 0.105 µM (active) | 2.95 µM (active) | 4.68 µM (active) | 2.63 µM (active) | 9.34 µM (active) |
| COc1nc(OCc2cccc(-c3ccccc3)c2C)ccc1CNCCNC(C)=O | – | – | – | – | – | 7.42 µM (active) | 8.33 µM (active) | 9.34 µM (active) | 9.34 µM (active) | 14.8 µM (active) |
| CCc1cccc2c3c([nH]c12)[C@@](CC)(CC(=O)O)OCC3 | inactive | inactive | inactive | inactive | inactive | – | – | – | – | – |
| COc1ccc(N2C(=O)N(c3c(C)cccc3Cl)Cc3cnc(Nc4ccc(C5CCN(C)CC5)cc4OC)nc32)nc1 | – | – | – | – | – | 3.72 µM (active) | 9.34 µM (active) | 9.34 µM (active) | 16.6 µM (active) | 14.8 µM (active) |
| Cc1cc(OCCCc2c3n(c4c(-c5c(C)nn(C)c5C)c(Cl)ccc24)[C@H](C)CN(c2cn(C)c4ccc(C(=O)O)cc24)C3=O)cc(C)c1Cl | – | – | – | – | – | 0.833 µM (active) | 5.25 µM (active) | 0.468 µM (active) | 9.34 µM (active) | 3.72 µM (active) |
| Cc1cnc(Nc2ccc(F)cc2Cl)nc1-c1c[nH]c(C(=O)NC(CO)c2cccc(Cl)c2)c1 (stereo not given) | – | – | – | – | – | 3.32 µM (active) | 5.9 µM (active) | 2.09 µM (active) | 2.63 µM (active) | 10.5 µM (active) |
| COc1cc(F)ccc1-c1ncnc(Nc2cccc(CS(C)(=N)=O)c2)n1 (stereo not given) | – | – | – | – | – | 1.48 µM (active) | 1.48 µM (active) | 1.66 µM (active) | 1.86 µM (active) | 1.86 µM (active) |
| CCS(=O)(=O)N1CCC([C@@H](C)n2c(C)c(C(=O)NCc3c(OC)cc(C)[nH]c3=O)c3ccccc32)CC1 | inactive | inactive | inactive | inactive | inactive | – | – | – | – | – |
| C=CCN1C[C@H](C(=O)N(CCCN(C)C)C(=O)NCC)CC2c3cccc4[nH]cc(c34)C[C@H]21 (stereo not given in full) | inactive | inactive | inactive | inactive | inactive | – | – | – | – | – |
| CCC(=O)N1CCOc2c(cc(-c3cc(OC)cc(OC)c3)cc2C(=O)N[C@H]2CCCN(C)C2)C1 | inactive | inactive | inactive | inactive | inactive | – | – | – | – | – |
| CS(=O)(=O)c1ccc(Oc2cc(F)cc(C#N)c2)c2c1[C@H](O)C(F)(F)C2 | inactive | inactive | inactive | inactive | inactive | – | – | – | – | – |
| c1ccc2c(-c3cnn4cc(-c5ccc(OCCN6CCOCC6)cc5)cnc34)ccnc2c1 | – | – | – | – | inactive | 12.9 µM (active) | 14.4 µM (active) | 9.1 µM (active) | 10.2 µM (active) | – |
| Cn1ncc(Cl)c1-c1cc(C(=O)N[C@H](CN)Cc2ccc(F)c(F)c2)sc1Cl | – | – | – | – | – | 18.6 µM (active) | 2.35 µM (active) | 1.32 µM (active) | 16.6 µM (active) | 16.6 µM (active) |
| CC1(C)CN(C(=O)c2ccc(-c3cccc4nc(NC(=O)C5CC5)nn34)cc2)C1 | inactive | inactive | inactive | inactive | inactive | – | – | – | – | – |
| CCCCNc1ncc2c(-c3ccc(F)cc3)nn(CC3CCC(N)CC3)c2n1 (stereo not given) | – | – | – | – | – | 8.11 µM (active) | 8.11 µM (active) | 5.12 µM (active) | 8.11 µM (active) | 7.23 µM (active) |
| C[C@@H]1CC(=O)Nc2cccc(-c3cnn(C(C)(C)C)c3)c2N1 | inactive | inactive | inactive | inactive | inactive | – | – | – | – | – |
| NC(=O)/C(=C/n1cnc(-c2cc(C(F)(F)F)cc(C(F)(F)F)c2)n1)c1cncnc1 | – | – | – | – | – | 0.417 µM (active) | 2.09 µM (active) | 2.35 µM (active) | 11.8 µM (active) | 3.32 µM (active) |
| N#Cc1ccc(N(Cc2ccc(Br)cc2)n2cnnc2)cc1 | inactive | inactive | inactive | inactive | inactive | – | – | – | – | – |
| CC(C)(C)C(=O)CN1C(=O)[C@H](NC(=O)Nc2cccc(C(=O)O)c2)CN(C2CCCCC2)c2ccccc21 | inactive | inactive | inactive | inactive | inactive | – | – | – | – | – |
